Assay results: PubChem BioAssay
Calls of active or inactive are those of the source.

Columns and labels:
[1] = E. coli DRC41 culture turbidity changes, primary screen, E. coli filamentation inducer project, strain DRC41, OD650, 48 h (AID 1152);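 further: E. coli MC1000 strain DRC41 lacking acrAB efflux pump and sulA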; settings: E. coli DRC41 (acrAB sulA), higher = more signal, called active from +8 up or from −8 down
[2] = small-molecule binders of probe aLefty1, primary screen, biochemical, small-molecule microarray, 635/667 nm fluorescence (AID 1153); settings: higher = more signal;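 further: score merges spot fluorescence with signal-to-noise ratio from the scanned slide images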
[3] = PSAC antagonists in infected red cells, primary screen, cell-based, P. falciparum Indochina, OD700, 1 h (AID 1154); settings: P. falciparum Indochina infected RBC osmotic lysis, higher = more signal, called active from +8 up or from −8 down
[4] = PSAC antagonists in infected red cells, primary screen, cell-based, P. falciparum Indochina, OD700, 2 h (AID 1155);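 further: lysis reports solute entry through the parasite surface anion channel PSAC; channel blockers reduce lysis of infected cells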; settings: P. falciparum Indochina infected erythrocytes, osmotic lysis OD700; higher = more signal, called active from +8 up or from −8 down
[5] = osmotic lysis modulators in infected erythrocytes, primary screen, PSAC antagonist project, cell-based, P. falciparum Indochina, OD700, 3 h (AID 1156); settings: higher = more signal, called active from +8 up or from −8 down
[6] = PSAC antagonists in infected red cells, primary screen, cell-based, P. falciparum Indochina, OD700, 18 h (AID 1157); settings: P. falciparum Indochina infected erythrocytes, osmotic lysis OD700, 18 h; higher = more signal, called active from +8 up or from −8 down
[7] = modulators of S6 phosphorylation in cells, primary screen, cell-based, A549, cytoblot, luminescence, serum-stimulated (AID 1158); settings: A549 phospho-S6 cytoblot, 5 h, higher = more signal;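 further: serum-stimulated A549 lung adenocarcinoma cells; signal is phosphorylated S6 detected by cytoblot immunostaining with HRP secondary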
[8] = target: NADPH oxidase 2 (Homo sapiens) (UniProt P04839); experiment: NOX2-dependent H2O2 signal modulators, primary screen, NOX inhibitor project, cell-based, HEK293-NOX2, PMA-stimulated, Amplex Red fluorescence (AID 1159); settings: 45 min, higher = more signal, called active from +8 up or from −8 down; further: test concentration not given here
Sequence of NADPH oxidase 2 (Homo sapiens) (P04839 whole entry, looked up): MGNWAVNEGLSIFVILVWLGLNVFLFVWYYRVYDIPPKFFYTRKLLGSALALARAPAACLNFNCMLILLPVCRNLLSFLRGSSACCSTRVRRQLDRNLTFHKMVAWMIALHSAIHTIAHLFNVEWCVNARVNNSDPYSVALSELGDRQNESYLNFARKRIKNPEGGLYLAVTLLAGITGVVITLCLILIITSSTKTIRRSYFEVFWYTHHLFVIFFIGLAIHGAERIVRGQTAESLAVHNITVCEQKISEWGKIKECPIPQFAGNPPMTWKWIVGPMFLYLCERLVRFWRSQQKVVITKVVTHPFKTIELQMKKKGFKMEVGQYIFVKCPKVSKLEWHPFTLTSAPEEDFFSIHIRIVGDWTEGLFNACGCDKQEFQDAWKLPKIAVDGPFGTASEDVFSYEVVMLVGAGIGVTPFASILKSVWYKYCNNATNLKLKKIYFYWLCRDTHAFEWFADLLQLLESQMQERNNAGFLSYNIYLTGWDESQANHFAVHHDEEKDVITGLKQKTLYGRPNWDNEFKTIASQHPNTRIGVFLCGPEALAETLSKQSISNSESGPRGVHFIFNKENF

[9] = target: NADPH oxidase 4 (Homo sapiens) (UniProt Q9NPH5); experiment: NOX4-dependent H2O2 signal modulators, primary screen, NOX inhibitor project, cell-based, HEK293-NOX4, tetracycline-induced, Amplex Red fluorescence (AID 1160); settings: 45 min, higher = more signal, called active from +8 up or from −8 down
Sequence of NADPH oxidase 4 (Homo sapiens) (Q9NPH5 whole entry, looked up): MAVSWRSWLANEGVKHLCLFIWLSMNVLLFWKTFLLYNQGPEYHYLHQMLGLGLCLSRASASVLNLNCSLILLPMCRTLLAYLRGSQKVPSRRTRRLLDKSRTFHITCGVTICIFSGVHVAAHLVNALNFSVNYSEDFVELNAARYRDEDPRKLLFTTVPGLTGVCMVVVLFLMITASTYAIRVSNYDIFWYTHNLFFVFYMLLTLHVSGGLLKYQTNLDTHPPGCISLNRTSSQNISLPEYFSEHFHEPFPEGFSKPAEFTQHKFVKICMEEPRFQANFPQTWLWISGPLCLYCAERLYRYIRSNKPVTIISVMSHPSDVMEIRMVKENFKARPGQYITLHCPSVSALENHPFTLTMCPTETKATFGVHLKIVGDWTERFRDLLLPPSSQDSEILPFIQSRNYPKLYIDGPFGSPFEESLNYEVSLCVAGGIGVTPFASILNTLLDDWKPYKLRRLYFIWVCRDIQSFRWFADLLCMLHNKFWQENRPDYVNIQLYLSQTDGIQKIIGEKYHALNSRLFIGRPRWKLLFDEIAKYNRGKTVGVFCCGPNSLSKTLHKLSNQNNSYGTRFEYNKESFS

[10] = target: NADPH oxidase 5 (Homo sapiens) (UniProt Q96PH1); experiment: NOX5-dependent H2O2 signal modulators, primary screen, NOX inhibitor project, cell-based, HEK293-NOX5, Amplex Red fluorescence (AID 1161); settings: HEK293-NOX5, ionomycin, 45 min, higher = more signal
Sequence of NADPH oxidase 5 (Homo sapiens) (Q96PH1 whole entry, looked up): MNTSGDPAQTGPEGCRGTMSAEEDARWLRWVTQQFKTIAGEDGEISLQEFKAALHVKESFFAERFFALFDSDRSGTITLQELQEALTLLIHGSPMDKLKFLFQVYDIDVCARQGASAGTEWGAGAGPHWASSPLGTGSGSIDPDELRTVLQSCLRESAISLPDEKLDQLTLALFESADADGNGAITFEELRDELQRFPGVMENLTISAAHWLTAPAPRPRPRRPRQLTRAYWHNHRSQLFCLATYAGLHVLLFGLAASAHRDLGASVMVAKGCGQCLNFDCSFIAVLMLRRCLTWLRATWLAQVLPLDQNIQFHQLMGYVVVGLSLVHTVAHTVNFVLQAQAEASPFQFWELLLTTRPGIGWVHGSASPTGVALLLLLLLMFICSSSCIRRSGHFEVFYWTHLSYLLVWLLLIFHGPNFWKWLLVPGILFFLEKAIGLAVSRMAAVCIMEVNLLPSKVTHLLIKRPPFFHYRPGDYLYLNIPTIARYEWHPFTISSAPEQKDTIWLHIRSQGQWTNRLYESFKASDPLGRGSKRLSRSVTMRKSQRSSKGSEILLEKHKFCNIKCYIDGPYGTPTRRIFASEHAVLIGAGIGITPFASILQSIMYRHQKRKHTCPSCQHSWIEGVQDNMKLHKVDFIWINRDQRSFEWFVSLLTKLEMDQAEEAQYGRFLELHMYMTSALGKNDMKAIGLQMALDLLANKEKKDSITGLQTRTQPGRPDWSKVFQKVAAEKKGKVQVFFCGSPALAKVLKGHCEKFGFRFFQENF

[11] = A549 cell viability effects, profiling panel, calcein-AM fluorescence, 48 h, basal (AID 1162); settings: higher = more signal; further: test concentration not given here
[12] = adipocyte viability effects, profiling panel, cell-based, 3T3-L1 adipocytes, calcein-AM fluorescence, 48 h, basal (AID 1163); settings: 3T3-L1 adipocytes viability, higher = more signal; further: test concentration not given here
[13] = HepG2 cell viability effects, profiling panel, calcein-AM fluorescence, 48 h, basal (AID 1164); settings: higher = more signal; further: test concentration not given here
[14] = MM1S cell viability effects, profiling panel, calcein-AM fluorescence, 48 h, basal (AID 1165); settings: higher = more signal;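 further: viability of MM1S multiple myeloma cells under basal unstimulated conditions; test concentration not given here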
[15] = basal RPMI8226 viability, no added stimulus, profiling panel, cell-based, calcein-AM fluorescence, 48 h, PK04 Diversity Set (AID 1166); settings: RPMI8226 myeloma viability, higher = more signal;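 further: cells grown under basal conditions without added stimulus; test concentration not given here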
[16] = basal HepG2 mitochondrial membrane potential changes, profiling panel, cell-based, JC-1 fluorescence, 24 h, 100 nL compound (AID 1167); settings: higher = more signal; further: test concentration not given here
[17] = basal 3T3-L1 adipocyte mitochondrial potential changes, profiling panel, cell-based, JC-1 fluorescence, 3T3-L1 adipocytes, 24 h, 100 nL compound (AID 1168); settings: JC-1 mitochondrial fluorescence, higher = more signal, called active from +8 up or from −8 down; further: test concentration not given here
[18] = basal RPMI8226 mitochondrial membrane potential changes, profiling panel, cell-based, JC-1 fluorescence, 24 h, 100 nL compound (AID 1169); settings: RPMI8226 myeloma, JC-1 mitochondrial potential fluorescence, higher = more signal; further: test concentration not given here
[19] = basal MM1S mitochondrial membrane potential changes, profiling panel, cell-based, JC-1 fluorescence, 24 h, 100 nL compound (AID 1170); settings: higher = more signal; further: test concentration not given here
[20] = A549 lung cancer cell viability effects, profiling panel, resazurin fluorescence, 24 h, PK04 Diversity Set (AID 1171); settings: higher = more signal, called active from +8 up or from −8 down; further: test concentration not given here

Compound	z-score [1]	composite z-score [2]	z-score [3]	z-score [4]	z-score [5]	z-score [6]	z-score [7]	z-score [8]	z-score [9]	z-score [10]	z-score [11]	z-score [12]	z-score [13]	z-score [14]	z-score [15]	z-score [16]	z-score [17]	z-score [18]	z-score [19]	z-score [20]
C[C@]1(C(=O)O)c2ccccc2C(=O)N(Cc2ccccc2)[C@H]1c1ccc(CO)cc1	0.576 (inactive)	-0.147	3.5 (inactive)	0.52 (inactive)	1.06 (inactive)	0.548 (inactive)	-0.0555	0.67 (inactive)	0.917 (inactive)	0.42	0.277	0.504	0.67	0.132	0.0631	1.33	0.114 (inactive)	-0.768	0.161	1.08 (inactive)
CCOC(=O)[C@H]1C/C=C/C[C@H](C(=O)OCC)C(=O)O[C@H]2[C@@H](OC)O[C@H](CO)[C@@H](OC(=O)CCc3ccccc3)[C@@H]2OC1=O	-0.142 (inactive)	1.63	0.955 (inactive)	0.175 (inactive)	-0.518 (inactive)	0.386 (inactive)	-0.0947	0.281 (inactive)	0.273 (inactive)	0.541	0.837	0.342	0.957	0.269	0.331	0.957	0.352 (inactive)	0.655	-0.533	-0.553 (inactive)
O=C1C2C=CC(C(O)c3cc(C(F)(F)F)cc(C(F)(F)F)c3)N(Nc3ccc([N+](=O)[O-])cc3)C2C(=O)N1c1ccccc1 (stereo not given)	-1.58 (inactive)	0.361	6.16 (inactive)	2.01 (inactive)	-6.7 (inactive)	1.24 (inactive)	-0.431	-0.378 (inactive)	-2.65 (inactive)	-1.68	-1.61	0.294	-3.51	-2.62	-4.06	-0.982	-0.699 (inactive)	-1.03	-1.99	-0.0362 (inactive)
C#CCNC(=O)[C@H](Cc1ccccc1)NC(=O)[C@@H](N=[N+]=[N-])C(C)C	0.367 (inactive)	-0.145	0.0059 (inactive)	0.705 (inactive)	0.0901 (inactive)	0.405 (inactive)	-0.52	0.291 (inactive)	-0.18 (inactive)	0.323	-0.447	-0.804	0.0785	0.579	0.116	-0.266	-0.503 (inactive)	-0.205	0.254	0.903 (inactive)
C[C@]1(C(=O)NCCN2CCOCC2)c2ccccc2C(=O)N(Cc2ccc(OC(F)(F)F)cc2)[C@H]1c1ccc(CO)cc1	0.0793 (inactive)	-0.0523	6.9 (inactive)	0.621 (inactive)	3.05 (inactive)	0.327 (inactive)	-0.173	0.752 (inactive)	1.19 (inactive)	0.0149	0.742	-0.352	0.342	-0.285	0.0667	3.08	-0.446 (inactive)	-0.275	-0.609	0.354 (inactive)
COc1ccc([Si](C)(C)[C@@H]2[C@@H](CCO)O[C@]3(C(=O)N(Cc4cccc(N5C(=O)c6ccccc6Oc6ccccc65)c4)c4ccccc43)[C@H]2C)cc1	0.705 (inactive)	0.0355	2.72 (inactive)	3.13 (inactive)	0.207 (inactive)	1.77 (inactive)	0.243	0.423 (inactive)	0.543 (inactive)	1.98	-0.799	-0.472	-3.38	-1.89	-4.32	-0.192	0.614 (inactive)	-0.954	-1.82	-1.82 (inactive)
COc1cc(CO)cc(I)c1O[C@H]1C=C(C(=O)NCCO)C[C@@H](N(Cc2ccc(F)cc2)C(=O)C2CCCO2)[C@@H]1O (stereo not given in full)	3.54 (inactive)	-0.147	1.92 (inactive)	0.581 (inactive)	1.03 (inactive)	0.23 (inactive)	-0.0981	0.0499 (inactive)	0.93 (inactive)	0.73	0.656	0.284	0.364	0.87	0.577	1.04	0.195 (inactive)	-0.899	0.578	-0.409 (inactive)
CC(C)CN1C(=O)[C@@]2(Cc3ccccc31)c1ccccc1C(=O)N(Cc1ccccc1C(F)(F)F)[C@H]2c1ccc(CO)cc1	1.14 (inactive)	-0.345	0.21 (inactive)	-0.419 (inactive)	-0.495 (inactive)	-0.48 (inactive)	2.04	0.0489 (inactive)	0.771 (inactive)	1.34	1.23	1.06	0.493	0.939	1.2	0.786	-1.55 (inactive)	0.01	-0.534	-0.236 (inactive)
CCOC(=O)C1=CC[C@@H](c2ccccc2)N(S(=O)(=O)c2ccc(C)cc2)C1	-1.46 (inactive)	0.638	2.45 (inactive)	0.596 (inactive)	0.517 (inactive)	0.509 (inactive)	-0.506	-0.0336 (inactive)	-1.44 (inactive)	-1.63	-0.747	-0.384	-0.165	-1.22	-1.62	0.546	-1.07 (inactive)	0.84	-0.977	-0.145 (inactive)
O=C(N1CCCCC1)[C@@]1(Cc2ccccc2)COC(c2ccc(OCCCO)cc2)=N1	0.436 (inactive)	0.461	20.9 (active)	3.44 (inactive)	1.32 (inactive)	0.42 (inactive)	-0.666	-4.59 (inactive)	-0.936 (inactive)	-2.26	-1.14	0.675	-0.159	-3.14	-1.77	-2.33	0.987 (inactive)	-1.08	-0.923	1.68 (inactive)
O=C(CCCCCCC(=O)Nc1ccccc1)N/N=C/c1ccccc1	-0.362 (inactive)	-0.24	24 (active)	10.9 (active)	0.0998 (inactive)	0.992 (inactive)	-0.0886	-0.3 (inactive)	-0.0411 (inactive)	-0.185	1.08	0.194	-0.371	-0.669	-0.419	-0.807	-0.498 (inactive)	-0.045	-0.593	0.589 (inactive)
CCOC(=O)C[C@H]1[C@H](OC(=O)Cc2ccc3c(c2)OCO3)[C@@H](NC(=O)C2CCCCC2)c2cc(OCCCO)ccc2N1C(=O)c1ccc2ccccc2n1	0.699 (inactive)	-0.106	1.88 (inactive)	-0.954 (inactive)	-0.13 (inactive)	-2.2 (inactive)	1.17	-1.86 (inactive)	0.214 (inactive)	-2.62	0.177	1.72	0.726	0.435	-1.18	-2.42	0.436 (inactive)	0.602	-0.703	0.125 (inactive)
CC(C)(C)OC(=O)CC[C@]1(C(=O)O)N=C(c2ccc(OCCCO)cc2)O[C@H]1c1ccccc1CN=[N+]=[N-]	0.59 (inactive)	0.0355	16.3 (active)	1.36 (inactive)	0.0614 (inactive)	0.594 (inactive)	0.172	0.433 (inactive)	1.01 (inactive)	1	0.61	-0.788	0.682	0.519	0.375	1.43	1.05 (inactive)	-0.697	-0.738	-0.245 (inactive)
COCCOC(=O)N1C(=O)[C@@]2(c3cc(C#CC4=CCCCC4)ccc31)[C@H](c1ccc(O)cc1)N1[C@H](c3ccccc3)[C@H](c3ccccc3)OC(=O)[C@H]1[C@@H]2C(=O)Nc1nc2ccccc2s1	-0.567 (inactive)	0.571	2.09 (inactive)	1.76 (inactive)	0.599 (inactive)	1.81 (inactive)	-0.507	1.55 (inactive)	-0.0515 (inactive)	0.897	-0.0695	-0.898	0.0669	-1.01	-1.65	-2.79	-0.451 (inactive)	-0.941	-0.887	-0.304 (inactive)
C[C@H]1C2=C3C(CC[C@H]4C(OCc5ccc(F)cc5C(F)(F)F)OC[C@](C)([C@@H]34)N(C(=O)OC(C)(C)C)C2)C2COC(=O)OCC21 (stereo not given in full)	-2.42 (inactive)	0.739	2.68 (inactive)	0.368 (inactive)	1.19 (inactive)	1.11 (inactive)	-0.139	-0.0545 (inactive)	-2.17 (inactive)	-1.09	-1.17	0.338	-0.659	-2.6	-3.96	-0.255	-1.06 (inactive)	-0.325	-0.183	0.117 (inactive)
CC(CO)N1C(=O)[C@@H]2C3C(=O)OCCC/C=C\[C@H]3OC23C=CCN(Cn2nnc4ccccc42)C(=O)[C@@H]13 (stereo not given in full)	0.822 (inactive)	-0.0035	1.03 (inactive)	0.132 (inactive)	2.14 (inactive)	0.502 (inactive)	0.282	1.32 (inactive)	0.193 (inactive)	2.03	0.0034	-0.126	0.789	1.76	0.285	0.567	0.425 (inactive)	0.222	-1.33	-0.0257 (inactive)
CCOC(=O)C[C@H]1[C@H](OC(=O)c2ccccc2-c2ccccc2)[C@@H](NC(=O)CC(C)C)c2cc(OCCCO)ccc2N1C(=O)c1ccc2ccccc2n1	-0.518 (inactive)	-0.192	11.9 (active)	1.64 (inactive)	-0.0722 (inactive)	0.598 (inactive)	-0.577	-0.274 (inactive)	1.15 (inactive)	1.51	0.375	0.556	0.2	-1.32	-2.05	0.851	-0.0831 (inactive)	-0.537	0.32	-0.109 (inactive)
CCN(CC)c1ccc(N2CC=CC34O[C@@H]5/C=C\CCC(C)OC(=O)C5[C@H]3C(=O)N(CCO)[C@@H]4C2=O)cc1 (stereo not given in full)	-0.244 (inactive)	0.33	3.17 (inactive)	0.615 (inactive)	0.411 (inactive)	0.162 (inactive)	-0.369	-0.361 (inactive)	0.785 (inactive)	1.36	0.17	0.879	0.498	-0.379	-0.597	0.178	-0.905 (inactive)	-0.22	1.83	-0.857 (inactive)
